The structures appear in SMILES notation. About 83,000 compounds went through this panel and 20% of them were active in at least one assay; those are over-represented in the sample as a whole.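 Assay: single dose, 48 h. Readout: percent growth (0 = no net growth; negative = cell death). Active: <10.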 Active and inactive are the calls of the source.

The first experiment concerns SF-539 CNS. As to the kind of experiment: NCI-60 one-dose screen, 48 h (100 = growth as untreated, 0 = no growth, -100 = all killed). The settings on record: 10 µM.
Take `O=c1[nH][nH]c(Nc2ccccc2)c1N=Nc1ccc(F)cc1`: the growth is 92.8% (inactive). In the case of `CN1CCN(c2ccc(Nc3nc(NCCCNC(=O)C4CCCCC4)c4sccc4n3)cc2)CC1`, the growth is -77.9% (active). `COc1ccc(-c2nc(S(=O)(=O)c3ccccc3)c(S(C)(=O)=O)o2)cc1`: the growth was -95.9% (active). The same measure, in the same setting: as for `c1ccc(C(=C(c2ccc(OCCN3CCCCC3)cc2)c2ccc(OCCN3CCCCC3)cc2)C2CCCC2)cc1`, the figure is -96.4% (active); as for `COc1ccc(C(C)=C(c2ccc(OCCCN(C)C)cc2)c2ccc(OCCCN(C)C)cc2)cc1`, -99.5% (active).

In a further experiment the test system is UACC-257 melanoma. Described as above. The settings on record: 10 µM.
In the case of `Cc1ccc(-c2nc3ccc(C(=O)N=Nc4c(O)[nH]c5ccc(Br)cc45)cc3[nH]2)cc1`, the growth is 99.7% (inactive). On the same count and under the same terms, as for `CCCCCc1ccc(S(=O)(=O)Nc2cc(-c3csc(N(C)C(C)=O)n3)ccc2N2CCN(C)CC2)cc1`, the figure is -21.8% (active); as for `Cc1ccc(NC(=O)NCn2c(=O)[nH]c3ccccc3c2=O)cc1`, 94.5% (inactive); as for `Cc1ccc(C(=O)NCCCNc2nc(Nc3ccc(N4CCN(C)CC4)cc3)nc3ccsc23)cc1`, -17.7% (active). Still for that read-out and setting: as for `CNC(=O)c1cccc(N2CCc3c2ccc(NC(=O)Nc2ccc(N4CCN(C)CC4)c(C(F)(F)F)c2)c3F)c1`, the figure is -35% (active). The same measure, in the same setting: as for `COC1CC(Cn2cc(COc3ccc4ccc(=O)oc4c3)nn2)C(OCc2ccccc2)C(OCc2ccccc2)C1OCc1ccccc1` (stereo not drawn), the figure is 110% (inactive); as for `Cc1ccc(NC(=O)c2ccc(-n3c(=O)[nH]c4ccccc4c3=O)cc2)cc1`, 122% (inactive); as for `O=C(Cn1cc(CSc2nnc3oc4ccccc4n23)nn1)Nc1ccc(Br)cc1`, 88.8% (inactive). Regarding `NC(=Nc1ccc(OCCCCCCCCn2ccnn2)cc1)c1ccccc1`, the growth is 50.8% (inactive). Still for that read-out and setting: as for `C=C(C)[C@@H]1CC[C@]2(C)[C@H](CC=C3[C@@H]4CC(C)(C)CC[C@]4(C(=O)N4CCOCC4)CC[C@]32C)[C@@]1(C)CCCN`, the figure is -92.4% (active); as for `CC(=C(c1ccc(OCCN2CCCCC2)cc1)c1ccc(OCCN2CCCCC2)cc1)c1ccccc1`, -78.9% (active). Same read-out and setting: as for `CN1CCN(c2ccc(Nc3nc(NCCCNC(=O)c4ccccc4)c4sccc4n3)cc2)CC1`, the figure is 32.5% (inactive); as for `COc1cccc(C(N)=Nc2ccc(OCCCCCCn3cncn3)cc2)c1`, 56% (inactive).

As to `O=C(CS(=O)(=O)c1oc(-c2ccc(Cl)cc2)nc1S(=O)(=O)c1ccccc1)N1CCCC1`, the growth was -77.8% (active).

On to `CC1(C)CC[C@]2(C(=O)N3CCOCC3)CC[C@]3(C)C(=CC[C@@H]4[C@@]5(C)CC[C@H](NCO)C(C)(C)[C@@H]5CC[C@]43C)[C@H]2C1`, for which the growth is -93.9% (active). Still for that read-out and setting: as for `CC(=O)NCC1=C(C)C=C2C(=O)[C@](C)(O)C3(CC3)C(C)=C21`, the figure is -62% (active); as for `C#Cc1ccc(S(=O)(=O)Nc2cccc(-c3csc(NC(C)=O)n3)c2)cc1`, 80% (inactive); as for `C=C[C@H]1[C@H](O[C@@H]2OC(CO)[C@@H](O)[C@H](O)C2OC(=O)c2c(O)cc(O)cc2-c2cccc(O)c2)OC=C2C(=O)OCC[C@H]21` (stereo partly drawn), 90.8% (inactive). Turning to `O=C(c1ccc(-n2c(=O)[nH]c3ccccc3c2=O)cc1)N1CCOCC1`, the growth is 127% (inactive).

Consider `CCN(CC)CCOc1ccc(C(=C(C)c2ccccc2)c2ccc(OCCN(CC)CC)cc2)cc1`, for which the growth was -83.4% (active).

As to `CNC(=O)c1cc(-c2ccc(NC(=O)Nc3ccc(C)cc3)cc2)nc2cccnc12`, the growth was 123% (inactive). On the same count and under the same terms, as for `O=C(Cn1cc(CSc2nnc3oc4ccccc4n23)nn1)Nc1cccc(Cl)c1`, the figure is 71% (inactive). With `CC1(C)CC[C@]2(C(=O)NCCCNCCCCNCCCN)CC[C@]3(C)C(=CC[C@@H]4[C@@]5(C)Cc6c([nH]c7ccccc67)C(C)(C)[C@@H]5CC[C@]43C)[C@H]2C1`, the growth is 95.9% (inactive).

In the case of `CCC(C)S(=O)(=O)c1oc(-c2ccc(C)cc2)nc1S(=O)(=O)c1ccccc1` (stereo not drawn), the growth is -89.5% (active). Same read-out and setting: as for `CC(=O)Nc1nc(-c2ccc(N3CCN(C)CC3)c(NS(=O)(=O)c3cccc4c(N(C)C)cccc34)c2)cs1`, the figure is -6.28% (active); as for `N[C@@H](CSSC[C@H](N)C(=O)Nc1ccc(OCC2CCCC2)cc1)C(=O)Nc1ccc(OCC2CCCC2)cc1`, -96.1% (active). For the compound `O=C(Nc1ccncc1)c1ccc(-n2c(=O)[nH]c3ccccc3c2=O)cc1`, the growth is 109% (inactive).

For the compound `CN1CCN(c2ccc(Nc3nc(NCCCNC(=O)c4ccc(F)cc4)c4sccc4n3)cc2)CC1`, the growth is -26.7% (active). On the same count and under the same terms, as for `CC1(C)CC[C@]2(C(=O)O)CC[C@]3(C)C(=CC[C@@H]4[C@@]5(C)C/C(=C/c6ccncc6)[C@H](O)C(C)(C)[C@@H]5CC[C@]43C)[C@@H]2C1`, the figure is 64.3% (inactive). The same measure, in the same setting: as for `Cc1cc2c(c(O)c1Br)-c1ncoc1C(=O)[C@]1(C)CC[C@H](C(C)C)[C@H]21`, the figure is 15.1% (inactive); as for `Cc1ccc(/C=C(\C#N)n2nnc3c(F)cccc32)cc1`, 38.6% (inactive). Still for that read-out and setting: as for `Cc1cc(C)nc(SCC(=O)Nc2ccc(S(N)(=O)=O)cc2)n1`, the figure is 107% (inactive); as for `COc1ccc(-c2nc(S(=O)(=O)c3ccc(C)cc3)c(S(=O)(=O)CC(=O)N(C)Cc3ccccc3)o2)cc1`, 67.9% (inactive). For `O=c1[nH][nH]c(Nc2ccccc2)c1N=Nc1ccc(F)cc1`, the growth is 127% (inactive). `CN1CCN(c2ccc(Nc3nc(NCCCNC(=O)C4CCCCC4)c4sccc4n3)cc2)CC1`: the growth is -30.7% (active). On the same count and under the same terms, as for `COc1ccc(-c2nc(S(=O)(=O)c3ccccc3)c(S(C)(=O)=O)o2)cc1`, the figure is -38.6% (active). Same read-out and setting: as for `c1ccc(C(=C(c2ccc(OCCN3CCCCC3)cc2)c2ccc(OCCN3CCCCC3)cc2)C2CCCC2)cc1`, the figure is -34.2% (active); as for `COc1ccc(C(C)=C(c2ccc(OCCCN(C)C)cc2)c2ccc(OCCCN(C)C)cc2)cc1`, -96.1% (active).

Values taken from PubChem BioAssay (NCI).
